Results from PubChem BioAssay (NCATS).
Several values for one entry are separate records, joined by “and”; a condition that tells them apart may be missing. Equal entries are not always repeated. Results filed as inconclusive are left out. Activity calls are given as the source filed them. Unless noted, the call rests on the fitted dose curve; in most records, active means well fitted curve in the direction sought with a large enough effect; inconclusive means small, poorly fitted or top-dose-only effect, or another doubt; inactive means no such curve, though single readings can be large; an effect the other way counts as inactive or inconclusive.

Experiments:
[1] = target: Guanine nucleotide-binding protein G(i) subunit alpha-1 (Homo sapiens) (UniProt P63096); assay: qHTS Assay for Inhibitors of RGS12 GoLoco Motif Activity (Green Fluorophore) (AID 879);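 further: 0% = labeled peptide with Gαi1 and full inhibition = labeled peptide alone without protein; negative values mean loss of peptide binding seen as reduced polarization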
Sequence of Guanine nucleotide-binding protein G(i) subunit alpha-1 (Homo sapiens) (P63096 whole entry, looked up): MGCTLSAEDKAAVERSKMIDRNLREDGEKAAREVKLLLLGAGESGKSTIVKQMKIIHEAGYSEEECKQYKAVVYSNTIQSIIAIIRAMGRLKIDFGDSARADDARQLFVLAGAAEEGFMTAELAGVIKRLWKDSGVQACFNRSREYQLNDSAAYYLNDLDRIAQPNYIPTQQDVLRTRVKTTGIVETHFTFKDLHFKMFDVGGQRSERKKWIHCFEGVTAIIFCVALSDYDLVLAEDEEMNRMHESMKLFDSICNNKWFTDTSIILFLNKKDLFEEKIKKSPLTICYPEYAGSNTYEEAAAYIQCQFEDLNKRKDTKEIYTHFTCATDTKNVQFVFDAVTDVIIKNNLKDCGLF
Procedure, shortened: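 A drop in FITC polarization marked displacement of the FITC-tagged RGS12 GoLoco peptide (10 nM) from Gαi1 (50 nM). Compounds were incubated 10 min at room temperature in Tris pH 7.5 buffer containing 150 mM NaCl, 0.1 mM GDP and 0.05% NP40; unlabeled peptide titration served as control.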

[2] = qHTS Assay for Identification of Small Molecule Agonists for Thrombopoietin (TPO) Signaling Pathway (AID 917); further: on the % scale 0 is the no-effect control and ±100 the full control effect
Procedure, shortened: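 Stimulation at the TPO EC50 (26 pM final) was used to detect activators. Ba/F3 mouse cells bearing human TPO receptor and a luciferase reporter under the Glycoprotein IIb promoter were exposed to compounds for 24 hrs at 37 C.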

[3] = target: Pyruvate kinase (Leishmania mexicana) (UniProt Q27686); assay: qHTS Validation Assay for Inhibitors of Leishmania Mexicana Pyruvate Kinase (AID 945);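 further: 0% = DMSO only neutral control wells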
Sequence of Pyruvate kinase (Leishmania mexicana) (Q27686 2-499 E452W): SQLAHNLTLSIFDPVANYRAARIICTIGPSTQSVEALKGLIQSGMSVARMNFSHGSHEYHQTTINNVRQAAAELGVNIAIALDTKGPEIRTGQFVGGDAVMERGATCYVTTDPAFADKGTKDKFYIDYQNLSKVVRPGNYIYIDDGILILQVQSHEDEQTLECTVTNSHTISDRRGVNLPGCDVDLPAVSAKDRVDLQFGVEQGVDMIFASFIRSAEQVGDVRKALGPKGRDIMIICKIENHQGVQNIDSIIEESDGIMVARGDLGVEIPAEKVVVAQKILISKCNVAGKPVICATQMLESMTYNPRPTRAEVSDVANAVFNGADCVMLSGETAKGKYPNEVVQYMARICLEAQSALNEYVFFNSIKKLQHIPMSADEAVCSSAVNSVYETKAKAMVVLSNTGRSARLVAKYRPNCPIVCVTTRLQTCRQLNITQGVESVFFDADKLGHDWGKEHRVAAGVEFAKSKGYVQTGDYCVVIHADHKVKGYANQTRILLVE
Procedure, shortened: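 Mutant LmPYK (E451W), 0.2 nM, plus 0.5 mM PEP and 0.1 mM ADP in 50 mM imidazole pH 7.2 containing 0.01% Tween 20 and 0.05% BSA. Incubated 1 h at room temperature; luminescence via PKLight, normalized to DMSO.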

[4] = target: Pyruvate kinase PKM (Homo sapiens) (UniProt P14618); assay: qHTS Assay for Activators of Human Muscle Pyruvate Kinase (AID 954; active means well fitted curve in the direction sought with a large enough effect, not every such curve was filed as active;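 further: 0% = uninhibited enzyme and -100% = no enzyme or full thiadiazolimine inhibition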)
Sequence of Pyruvate kinase PKM (Homo sapiens) (P14618 whole entry, looked up): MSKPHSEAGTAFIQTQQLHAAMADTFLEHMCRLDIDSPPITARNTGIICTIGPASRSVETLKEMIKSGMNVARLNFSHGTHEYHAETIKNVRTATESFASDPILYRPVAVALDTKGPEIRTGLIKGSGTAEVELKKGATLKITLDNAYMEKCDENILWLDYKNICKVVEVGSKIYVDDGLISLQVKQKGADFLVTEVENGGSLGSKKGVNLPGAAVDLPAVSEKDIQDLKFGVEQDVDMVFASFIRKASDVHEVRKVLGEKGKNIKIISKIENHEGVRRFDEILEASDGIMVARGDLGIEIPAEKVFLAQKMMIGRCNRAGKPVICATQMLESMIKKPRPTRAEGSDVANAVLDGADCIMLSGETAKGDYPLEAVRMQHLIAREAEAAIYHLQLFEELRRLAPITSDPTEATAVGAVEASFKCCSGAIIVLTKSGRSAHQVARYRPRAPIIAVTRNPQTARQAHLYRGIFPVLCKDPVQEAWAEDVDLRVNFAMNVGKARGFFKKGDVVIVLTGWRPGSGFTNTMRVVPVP
Procedure, shortened: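 Compound pinned into substrate mix (0.5 mM PEP, 0.1 mM ADP), then 0.1 nM PKM2 added; 1 h, RT. Stop/detection luciferase reagent added, luminescence read. Normalized to no-inhibition and no-enzyme or reference-inhibitor controls.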

[5] = target: Alpha-galactosidase (Coffea arabica) (UniProt Q42656); assay: Counterscreen for Glucocerebrosidase Inhibitors: qHTS Assay for Coffee Bean alpha-Galactosidase at pH 4.5 (AID 957);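 further: series mostly up to about 77 µM; plate controls were enzyme alone for no effect and no enzyme for full effect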
Sequence of Alpha-galactosidase (Coffea arabica) (Q42656 whole entry, looked up): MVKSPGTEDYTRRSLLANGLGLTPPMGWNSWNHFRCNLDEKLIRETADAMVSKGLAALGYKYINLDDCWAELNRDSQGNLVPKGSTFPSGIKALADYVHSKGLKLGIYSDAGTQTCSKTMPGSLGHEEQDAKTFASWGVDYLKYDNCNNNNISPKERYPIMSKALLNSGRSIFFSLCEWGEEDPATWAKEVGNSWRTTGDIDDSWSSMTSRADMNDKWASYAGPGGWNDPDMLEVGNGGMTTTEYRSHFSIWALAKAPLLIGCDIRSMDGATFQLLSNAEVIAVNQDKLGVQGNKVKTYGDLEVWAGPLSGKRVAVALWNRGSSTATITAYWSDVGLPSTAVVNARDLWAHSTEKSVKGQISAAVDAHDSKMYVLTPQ
Procedure, shortened: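 Quantitative HTS of compounds (0.7 nM to 77 uM) against coffee bean alpha-galactosidase at pH 4.5, measuring 4-methylumbelliferone fluorescence released from 80 uM substrate.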

[6] = target: alpha-glucosidase (Oryza sativa, rice) (UniProt Q653V4); assay: Counterscreen for Glucocerebrosidase Inhibitors: qHTS Assay for Rice alpha-Glucosidase at pH 5.0 (AID 997);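 further: 0% = full activity with enzyme and -100% = basal without enzyme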
Procedure, shortened: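 Endpoint fluorogenic assay at pH 5.0: compounds (0.7 nM to 77 uM) titrated against 4 nM rice enzyme and 400 uM 4-MU-alpha-glucoside for 20 min at room temperature; NaOH/glycine stop, read ex 365/em 440 nm, Hill-fitted AC50.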

[7] = target: Alpha-galactosidase (Coffea arabica) (UniProt Q42656); assay: Counterscreen for Glucocerebrosidase Inhibitors: qHTS Assay for Coffee Bean alpha-Galactosidase at pH 5.9 (AID 998);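 further: plate controls were uninhibited enzyme for no effect and no-enzyme basal signal for full effect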
Procedure, shortened: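 In 50 mM citric acid pH 5.9 with 0.005% Tween-20, coffee bean enzyme hydrolyses 80 uM 4-MU alpha-D-galactopyranoside over 20 min at RT. Activity is normalized to controls; AC50 comes from Hill-modelled concentration-response data.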

[8] = target: Cytochrome P450 2C9 (Homo sapiens) (UniProt P11712); assay: qHTS Assay for Inhibitors and Substrates of Cytochrome P450 2C9 (AID 883); further: nearly all actives have a fitted effect of over 60% in size; further: potency means the concentration at half of the fitted maximal effect
Sequence of Cytochrome P450 2C9 (Homo sapiens) (P11712 whole entry, looked up): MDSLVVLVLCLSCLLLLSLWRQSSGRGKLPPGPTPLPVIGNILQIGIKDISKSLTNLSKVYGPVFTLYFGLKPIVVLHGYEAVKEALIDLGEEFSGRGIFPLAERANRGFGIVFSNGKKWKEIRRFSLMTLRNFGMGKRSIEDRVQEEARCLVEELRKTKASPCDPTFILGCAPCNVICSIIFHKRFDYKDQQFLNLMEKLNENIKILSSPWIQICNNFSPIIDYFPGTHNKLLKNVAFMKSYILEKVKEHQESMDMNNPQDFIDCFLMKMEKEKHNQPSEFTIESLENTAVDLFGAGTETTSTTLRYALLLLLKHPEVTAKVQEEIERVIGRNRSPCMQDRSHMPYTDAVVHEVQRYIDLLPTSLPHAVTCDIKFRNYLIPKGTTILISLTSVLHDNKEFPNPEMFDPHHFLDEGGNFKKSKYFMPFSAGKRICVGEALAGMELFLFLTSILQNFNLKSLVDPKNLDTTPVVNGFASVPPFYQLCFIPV
Procedure, shortened: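 A luminogenic readout tracked human CYP2C9 (10nM) converting deoxyluciferin (100uM, at KM) in 25mM KPO4 during 60 min at 37C with regenerated NADPH. Values normalized to 57uM sulphaphenazole as complete inhibition.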

[9] = target: Muscarinic acetylcholine receptor M1 (Rattus norvegicus) (UniProt P08482); assay: qHTS Assay for Antagonists of Acetylcholine Muscarinic M1 Receptor: Measurement of IP-One Response (AID 944); further: nearly all actives have a fitted effect of over 75% in size; further: potency means the concentration at half of the fitted maximal effect
Sequence of Muscarinic acetylcholine receptor M1 (Rattus norvegicus) (P08482 whole entry, looked up): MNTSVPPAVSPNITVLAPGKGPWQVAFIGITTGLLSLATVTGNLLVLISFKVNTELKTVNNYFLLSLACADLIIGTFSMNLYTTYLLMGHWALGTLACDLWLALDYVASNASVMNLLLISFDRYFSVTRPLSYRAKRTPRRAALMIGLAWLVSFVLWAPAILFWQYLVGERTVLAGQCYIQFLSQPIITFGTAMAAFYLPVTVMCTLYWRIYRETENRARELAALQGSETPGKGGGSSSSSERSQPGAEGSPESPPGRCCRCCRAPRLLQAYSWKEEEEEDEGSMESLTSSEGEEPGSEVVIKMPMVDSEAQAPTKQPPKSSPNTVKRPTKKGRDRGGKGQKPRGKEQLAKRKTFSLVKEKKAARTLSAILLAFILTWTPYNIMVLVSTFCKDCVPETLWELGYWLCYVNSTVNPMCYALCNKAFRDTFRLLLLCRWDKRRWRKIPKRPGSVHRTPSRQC
Procedure, shortened: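 Antagonism was measured as loss of carbachol-driven (EC80) IP1 accumulation in CHO cells carrying rat M1, using a homogeneous IP-One TR-FRET kit read at 620 and 665 nm.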

[10] = Confirmation and Secondary Assay for Modulators of Hemoglobin Beta Chain Splicing at IVS2 705 locus (AID 930);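 further: HeLa cells stably expressing the EGFP-705 splicing reporter; GFP fluorescence per well restored by corrected splicing of the IVS2-705 intron in EGFP; series mostly up to about 46 µM; % of control where 0% means no effect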
Procedure, shortened: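 Stable HeLa line with EGFP disrupted by mutant beta-globin intron 2 (705). Overnight attachment, then 2 days of compound at 37C, 5% CO2. Signal: peak GFP intensity summed over objects 5-250 µm.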

[11] = target: Retinoic acid receptor RXR-alpha (Homo sapiens) (UniProt P19793); assay: qHTS assay for small molecule antagonists of retinoid X receptor alpha signaling (AID 588546; active means well fitted inhibition curve with a large enough effect in the signal ratio, with a control signal flat, not every such curve was filed as active; the % refers to the signal ratio;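 further: cells stimulated with 9-cis-retinoic acid as agonist; on the % scale 0 is the no-effect control and ±100 the full control effect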); conditions: HEK293T RXRa-UAS-bla, beta-lactamase ratio, antagonist mode
Sequence of Retinoic acid receptor RXR-alpha (Homo sapiens) (P19793 whole entry, looked up): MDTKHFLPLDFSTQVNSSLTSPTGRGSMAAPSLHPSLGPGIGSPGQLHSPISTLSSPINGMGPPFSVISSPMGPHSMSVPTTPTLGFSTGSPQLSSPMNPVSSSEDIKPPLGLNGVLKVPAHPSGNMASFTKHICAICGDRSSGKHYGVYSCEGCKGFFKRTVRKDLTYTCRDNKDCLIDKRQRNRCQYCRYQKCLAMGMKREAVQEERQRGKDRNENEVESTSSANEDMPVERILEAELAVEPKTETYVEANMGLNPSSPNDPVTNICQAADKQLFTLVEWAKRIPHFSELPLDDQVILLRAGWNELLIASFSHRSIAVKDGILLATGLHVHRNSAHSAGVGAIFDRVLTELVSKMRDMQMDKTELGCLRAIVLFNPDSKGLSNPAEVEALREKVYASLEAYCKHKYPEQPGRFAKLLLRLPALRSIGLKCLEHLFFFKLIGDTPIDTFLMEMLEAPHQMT
Procedure, shortened: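 Beta-lactamase reporter inhibition, read as CCF4 fluorescence ratio (ex 405, em 460/530 nm) after 2 h at RT. HEK293T UAS-bla cells, 2500/well, were stimulated with 9-cis-RA at 500 or 100 nM final alongside test compound for 18 h at 37 C.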

[12] = qHTS assay for small molecule activators of the p53 signaling pathway (AID 651743; active means well fitted activation curve with a large enough effect in the signal ratio, not every such curve was filed as active; the % refers to the signal ratio; further: series mostly up to about 92 µM; % of control where 0% means no effect); conditions: HCT-116 p53RE-bla, beta-lactamase FRET ratio, 16 h; activation: active compounds read high
Procedure, shortened: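 Here HCT-116 cells with an integrated p53-responsive beta-lactamase gene were incubated with compounds (16 hours, 37 C) after a 5-hour plating period; beta-lactamase activity was detected as fluorescence intensity via B/G FRET substrate.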

[13] = qHTS assay for small molecule agonists of the antioxidant response element (ARE) signaling pathway measured by Nrf2-dependant transcriptional activity - cell viability counter screen (AID 720653; active means well fitted curve in the direction sought with a large enough effect in the repeat runs; an effect the other way counts as inactive or inconclusive; further: on the % scale 0 is the no-effect control and ±100 the full control effect); conditions: ARE-bla HepG2 viability, CellTiter-Glo ATP luminescence, 16 h; active compounds read low
Procedure, shortened: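 ARE-bla HepG2 cells (2,000/well) rested 5 hrs at 37C/5% CO2, then exposed to compounds in DMSO for 16 hrs. Viability was read in the same wells as intracellular ATP by luminescence, 30 min at room temperature after reagent addition.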

[14] = qHTS assay for cell viability of HEK293 cells (AID 743288); conditions: ATP luminescence (CellTiter-Glo), 18 h; max response: active compounds read low; further: on the % scale 0 is the no-effect control and ±100 the full control effect; nearly all actives have a fitted effect of over 50% in size
Procedure, shortened: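 Steps: plate 2,000 parental HEK293 cells per well; incubate ≥5 h, 37 C; add compounds in DMSO; incubate 18 h, 37 C; add CellTiter-Glo; wait 30 min at room temperature; read luminescence.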

CC[C@@]1(c2ccc(N)cc2)CCC(=O)NC1=O
inactive: outcome [1] | outcome [2] | Potency [3] | outcome [4] | outcome [5] | outcome [6] | outcome [7]

CC(C)NC(=O)N1CC[C@@]2(CCCNC2)C1
inactive: Potency [8]

C[N+]1(C)[C@@H]2CC[C@H]1CC(OC(=O)[C@@H](CO)c1ccccc1)C2 (stereo not given in full)
inactive: outcome [1] | outcome [2] | Potency [3] | outcome [4] | outcome [5] | outcome [6] | outcome [7]

C[C@H](NC(C)(C)C)C(=O)c1cccc(Cl)c1
inactive: outcome [1] | outcome [2] | Potency [3] | outcome [4] | outcome [5] | outcome [6] | outcome [7]

COc1ccc(OC)c([C@H](O)[C@H](C)N)c1
inactive: outcome [1] | outcome [2] | Potency [9] | Potency [3] | outcome [4] | outcome [5] | outcome [6] | outcome [7]

C[C@]12CC[C@H](O)C[C@@H]1CC[C@H]1[C@H]2CC[C@]2(C)C(=O)CC[C@@H]12
inactive: outcome [1] | outcome [2] | Potency [3] | outcome [4] | outcome [5] | outcome [6] | outcome [7]

O=C(O)CNCP(=O)(O)O
inactive: Potency [10]

C[C@@]12CC[C@H]3[C@@H](CC[C@@H]4C[C@H]5S[C@H]5C[C@]43C)[C@H]1CC[C@H]2O
active: Potency [8] 0.005 µM

CN1CCCC2(CCN(C(=O)c3ccncc3)CC2)C1
inactive: Potency [8]

NC[C@H](O)c1ccc(O)cc1
inactive: outcome [1] | outcome [2] | Potency [9] | Potency [3] | outcome [4] | outcome [5] | outcome [6] | outcome [7]

C#CCN(C)[C@@H](C)Cc1ccccc1
inactive: outcome [1] | outcome [2] | Potency [9] | Potency [3] | outcome [4] | outcome [5] | outcome [6] | outcome [7]

CCC[C@@](C)(COC(N)=O)COC(=O)NC(C)C
inactive: Potency [8]

CC(C)c1c(CN(C)[C@@H](C)Cc2ccccc2)n(C)n(-c2ccccc2)c1=O
active: Potency [8] 7.94 µM

COc1ccc(C[C@H]2c3cc(OC)c(OC)cc3CCN2C)cc1OC
inactive: Potency [8]

CN1CC[C@]2(C)c3cc(O)ccc3N(C)[C@@H]12
active: Potency [8] 25.1 µM
inactive: outcome [1] | Potency [9] | Potency [3] | outcome [4] | outcome [5] | outcome [6] | outcome [7]

CC(C)[C@@]1(NC(=O)[C@@H]2C[C@H]3c4cccc5[nH]cc(c45)C[C@@H]3N(C)C2)O[C@]2(O)[C@H]3CCCN3C(=O)[C@H](Cc3ccccc3)N2C1=O
active: Potency [8] 2.51 µM

c1ccc2c(c1)[nH]c1cnccc12
inactive: Potency [10]

CNC(=O)N(C)c1nnc(C(C)(C)C)s1
inactive: Potency [10] | max response [11] -28.5% | activation [12] -3.47% | max response [13] 4.89% | max response [14] -3.03%

CN1Cc2c(ccc3c2OCO3)[C@@H]2[C@@H](O)Cc3cc4c(cc3[C@@H]21)OCO4
inactive: Potency [8]

CC[C@H]1C(=O)OC[C@H]1Cc1cncn1C
inactive: outcome [5] | outcome [7]

CC(C)N(CC[C@@](C(N)=O)(c1ccccc1)c1ccccn1)C(C)C
inactive: outcome [1] | outcome [2] | Potency [3] | outcome [4] | outcome [5] | outcome [6] | outcome [7]
active: Potency [9] 5.62 µM and 6.31 µM
